This is a sample that favours compounds with a hit; in the whole collection about 0.91% have one here.
TexasRed fluor – Texas Red fluorescence interference in TRb-SRC2 counter-screen | actives 0.29% (n = 280,000) | TRb/SRC2 Texas Red total fluorescence interference | AID 1479 | Potency, µM (series often up to 106 µM), without a hit: top-dose fluorescence change, negative = quenching; active = well fitted curve in either direction with a large enough effect; inconclusive = small, poorly fitted or top-dose-only effect
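Human TRβ ligand-binding domain (0.6 uM) and Texas Red SRC2 peptide (20 nM) in Tris buffer with 1 uM T3 and 5% DMSO were incubated with pinned compound for 5 hr at ambient temperature. Total fluorescence was computed as S + 2P (555/632 nm).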
RECQ1 helicase – inhibitors of human RECQ1 DNA helicase | P46063 | RECQ1 DNA unwinding, red fluorescence kinetic read | Potency, µM (titrated, usually from 57.3 µM), for inactives: top-dose activity, negative = inhibition, usual class: inhibitors | actives 0.54% (n = 240,000) | AID 2549;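 note: plate controls were vehicle for no effect and no enzyme for full effect; nearly all actives have a fitted effect of over 30% in size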
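50 nM RECQ1T1 preincubated 15 min with compound in Tris pH 8.0 buffer with MgCl2, DTT, Tween-20 and 2.5 ug/ml poly(dI-dC); started with 200 nM TAMRA/BHQ-2 forked duplex and 2 mM ATP. Unwinding read as fluorescence (525/598 nm), two reads 2 h apart.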
APE1 inh-1 – inhibitors of human APE1 endonuclease; actives 0.35% (n = 350,000); P27695; Potency, µM (highest dose often 65.8 µM), for inactives: at the top dose activity change, negative = inhibition, usual class: inhibitors; recombinant APE1, TAMRA/BHQ-2 abasic DNA cleavage fluorescence;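 note: plate controls were vehicle for no effect and reference inhibitor for full effect; nearly all actives have a fitted effect of over 55% in size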
Target sequence (P27695 whole entry, looked up): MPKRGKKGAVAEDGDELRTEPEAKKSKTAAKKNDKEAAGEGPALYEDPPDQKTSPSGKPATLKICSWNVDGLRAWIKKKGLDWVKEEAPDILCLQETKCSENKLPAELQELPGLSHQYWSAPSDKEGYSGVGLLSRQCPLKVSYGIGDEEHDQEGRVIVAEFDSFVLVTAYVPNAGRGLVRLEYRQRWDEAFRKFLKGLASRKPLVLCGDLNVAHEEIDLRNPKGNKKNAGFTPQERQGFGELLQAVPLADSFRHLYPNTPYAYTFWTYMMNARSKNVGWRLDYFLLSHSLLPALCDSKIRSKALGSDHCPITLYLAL
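Quantitative HTS: incision of a TAMRA/BHQ-2 double-stranded substrate bearing a tetrahydrofuran abasic site by 0.75 nM APE1 raises fluorescence. Substrate 50 nM final, added after 15 min compound preincubation at room temperature; progress as third-minus-first kinetic read difference.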
BLM inh – blocks DNA unwinding by human BLM helicase; P54132; recombinant BLM DNA unwinding, fluorescence dequenching; Potency, µM (top dose mostly 56.1 µM), without a hit: top-dose activity change, negative = inhibition, actives largely listed as inhibitors; actives 0.2% (n = 350,000); AID 2528;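 note: plate controls were vehicle for no effect and no enzyme for full effect; nearly all actives have a fitted effect of over 35% in size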
WRN helicase inh – inhibitors of human WRN helicase; Q14191; WRN helicase unwinding, fluorescent forked duplex, kinetic; actives 0.46% (n = 360,000); Potency, µM (highest dose often 114 µM), for the others: top-dose activity change, negative = inhibition, usual class: inhibitors; note: nearly all actives have a fitted effect of over 55% in size
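Fluorescence dequenching readout, ex 525 nm/em 598 nm, kinetic mode: forked duplex DNA (100 nM final) with adjacent fluorophore and quencher unwound by WRN (20 nM final) with 2 mM ATP. Compound preincubation 15 min, room temperature.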
TRb-SRC2 inh – disrupts binding of human TR beta to SRC2; P10828; TRbeta-SRC2 peptide binding, fluorescence polarization; receptor liganded with 1 µM T3; Potency, µM (titrated, usually from 106 µM), for the others: at the highest dose activity change, negative = inhibition, most hits filed as inhibitors; actives 0.065% (n = 280,000); AID 1469;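 note: plate controls were bound peptide for no effect and peptide without receptor for full effect; nearly all actives have a fitted effect of over 50% in size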
Target sequence (P10828 whole entry, looked up): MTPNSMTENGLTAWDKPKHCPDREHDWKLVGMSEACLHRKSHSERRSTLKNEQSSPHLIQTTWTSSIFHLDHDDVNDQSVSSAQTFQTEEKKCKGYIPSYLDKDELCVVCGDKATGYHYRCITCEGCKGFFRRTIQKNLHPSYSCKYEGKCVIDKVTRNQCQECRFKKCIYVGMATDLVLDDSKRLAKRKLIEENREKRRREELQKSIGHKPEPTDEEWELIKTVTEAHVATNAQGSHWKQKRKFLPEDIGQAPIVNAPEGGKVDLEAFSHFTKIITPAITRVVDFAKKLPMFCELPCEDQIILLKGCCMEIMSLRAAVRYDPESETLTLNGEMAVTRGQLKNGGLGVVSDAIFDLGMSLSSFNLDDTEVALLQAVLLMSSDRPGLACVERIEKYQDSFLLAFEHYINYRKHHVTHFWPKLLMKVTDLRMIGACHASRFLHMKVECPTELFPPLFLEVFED
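Compounds were added to 0.6 uM TRb ligand-binding domain and 20 nM Texas Red-labeled SRC2 peptide in Tris buffer containing 1 uM T3, incubated 5 hr at ambient temperature, then read by fluorescence polarization.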
DNA dye displace – DNA dye displacement counter-screen activity; shares compounds with APE1 inh-1; DNA fluorescent dye displacement counterscreen, fluorescence; Potency, µM (titrated, usually from 28.5 µM), for inactives: at the top dose activity change, negative = inhibition, usual class: inhibitors; actives 7% (n = 480); AID 2564;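 note: loss of thiazole orange fluorescence as the dye is displaced from duplex DNA; 0% = ThO with dsDNA and no compound and -100% = ThO without dsDNA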
EndoIV counter – blocks E. coli endonuclease IV DNA cleavage. shares compounds with APE1 inh-1. E. coli Endo IV, fluorogenic AP-site DNA cleavage. AID 2565. actives 4% (n = 560). Potency, µM (titrated, usually from 27.1 µM), for inactives: top-dose activity change, negative = inhibition, hits mostly inhibitors;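 note: plate controls were uninhibited enzyme wells for no effect and no enzyme buffer wells for full effect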
APE1 inh-2 – APE1 (human) endonuclease inhibition, confirmation | purified APE1, fluorogenic abasic-site DNA cleavage | Potency, µM (doses to about 57.1 µM), without a hit: at the top dose activity change, negative = inhibition, actives largely listed as inhibitors | actives 44% (n = 750) | shares compounds with APE1 inh-1; note: nearly all actives have a fitted effect of over 30% in size
APE1 FP – APE1 (human) DNA binding inhibition, fluorescence polarization | Potency, µM (highest dose often 28.5 µM), inactives show at the top dose activity, negative = inhibition, hits mostly inhibitors | actives 7% (n = 480) | shares compounds with APE1 inh-1 | APE1 binding to TAMRA-labelled double-stranded DNA, fluorescence polarization displacement
The depositor's hits bear a star; i = inactive; ? = inconclusive; nt = no result given; ! = not active in a repeat; [ ] = dose if it differs, or a comment. Unless noted, calls come from the whole dose curve; as a rule, active = well fitted curve in the direction sought with a large enough effect; inconclusive = small, poorly fitted or top-dose-only effect, or another doubt; inactive = no such curve, though single readings can be large; an effect the other way counts as inactive or inconclusive. Unless noted, % is set by controls: 0 for no effect and ±100 for the full control effect; potency is the fitted concentration of half-maximal effect.

SMILES	TexasRed fluor	RECQ1 helicase	APE1 inh-1	BLM inh	WRN helicase inh	TRb-SRC2 inh	EndoIV counter	APE1 inh-2	others
COc1cc(OC)c2c(c1O)OC(c1ccccc1)CC2=O (stereo unspecified)	-1%	13µM*	7.9µM*	-18%	?	1%	?	?	DNA dye displace=7%;APE1 FP=13µM*
OCC1OC([S-])[C@H](O)C(O)C1O.[Au+] (stereo partly specified)	13µM*[quencher]	-4%	nt	?	nt	?	11%[57.1 µM]	13µM*
CCSc1nc2sc3c(c2c(=O)n1-c1ccc(C)c(Cl)c1)CCN(C(C)=O)C3	-2%	nt	nt	-4%	nt	-6%	nt	nt
O=C(CSc1nc2cc(Cl)c(Cl)cc2[nH]1)c1ccc2c(c1)OCO2	0%	-2%	?	-15%	-23%	6%	-2%	?	DNA dye displace=36%;APE1 FP=10%
COc1ccc(-n2c(=O)c(-c3cccc(F)c3)nc3cncnc32)cc1	nt	i	-2%	0%	nt	nt	nt	nt
O=c1ccn(CCc2c[nH]c3ccccc23)c2c1CCCC2	-3%	-2%	0.079µM*	8%	-22%	4%	-5%	-7%[24.4 µM]	DNA dye displace=-5%;APE1 FP=4%
CC(C)CCC[C@@H](C)[C@H]1CC[C@H]2[C@@H]3CC=C4CC(O)CC[C@]4(C)[C@H]3CC[C@]12C (stereo partly specified)	-1%	-13%	-7%	-2%	nt	0%	nt	nt
CC(C)N(Cc1ccccc1)C(C)C (tested in a mixture with another compound)	-3%	-8%	nt	-1%	nt	-1%	nt	nt
CN=c1scc(C)n1/N=C/c1ccc(O)c(O)c1O	-17%	10µM*	7.1µM*	?	20µM*	-3%	93%	14µM*	DNA dye displace=?;APE1 FP=8%
N#CCSc1nnc(COc2cccc3ccccc23)n1-c1cccc(Cl)c1	-2%	-20%	-3%	-14%	-7%	10%	nt	nt
CC(C)(C)n1ncc2c(=O)n(Cc3cccc(C#N)c3)cnc21	nt	nt	-6%	nt	nt	nt	nt	nt
O=C(Nc1cc(C(=O)Nc2ccc(S(=O)(=O)O)cc2S(=O)(=O)O)cc(C(=O)Nc2ccc(S(=O)(=O)O)cc2S(=O)(=O)O)c1)Nc1cc(C(=O)Nc2ccc(S(=O)(=O)O)cc2S(=O)(=O)O)cc(C(=O)Nc2ccc(S(=O)(=O)O)cc2S(=O)(=O)O)c1	-3%	-1%	7.9µM*	?	nt	-6%	?	2.5µM*
C=CC1=C(C(=O)O)N2C(=O)[C@@H](NC(=O)/C(=N\OCC(=O)O)c3csc(N)n3)[C@@H]2SC1	-2%[53 µM]	-2%[25.9 µM]	nt	-3%[21.4 µM]	nt	0%[53 µM]	25%	13µM*	DNA dye displace=-4%;APE1 FP=2%
CN(C)C(=O)c1ccc(-c2ccc3ncnc(NCc4cccs4)c3c2)cc1	nt	-7%	10µM*	-5%	nt	nt	-77%[57.1 µM]	7.9µM*	DNA dye displace=?;APE1 FP=22%[57.1 µM]
CC(C)c1ccc(Cn2cnc3c(cnn3C(C)(C)C)c2=O)cc1	nt	nt	-12%	nt	nt	nt	nt	nt
Cc1c(C)n(Cc2ccc(F)cc2)c2ccc(C(=O)Nc3ccc(Cl)cc3)cc12	1%	nt	nt	-4%	nt	-8%	nt	nt
N#C/C(=C/c1cccn1-c1cccc(C(=O)O)c1)c1ccc(F)cc1	2%	-1%	25µM*	-14%	-2%[11.6 µM]	2%	12%	?	DNA dye displace=7%;APE1 FP=-23%
CCC(C)C(=O)OCC1(c2ccc(C)cc2OC(=O)C(C)C)CO1 (stereo unspecified)	0%	-14%	?	-12%	1%	1%	-9%	11µM*	DNA dye displace=?;APE1 FP=?
CCOc1ccccc1NC(=O)CN(C)S(=O)(=O)c1cccc2nsnc12	-5%	-3%	-41%	2%	6%	5%	8%	-12%[24.4 µM]	DNA dye displace=0%;APE1 FP=?
S=C(S)OC1CC2CC1C1CCCC21 (stereo unspecified)	-5%	-2%	2%	nt	-14%	-8%	-12%[57.1 µM]	-5%
Cc1cccc(N(CC(=O)NC2CCCC2)C(=O)c2csnn2)c1C	nt	nt	1%	0%	-7%	nt	nt	nt
CC(=O)N(Cc1cccnc1)c1nc2c(C)c(C)ccc2s1	-2%	nt	nt	1%	nt	-11%	nt	nt
COc1ccc(CCNC(=O)c2ccc3nc(-c4ccco4)c(-c4ccco4)nc3c2)cc1OC	11µM*[quencher]	16µM*	8.9µM*!	14µM*	35µM*	?	nt	16µM*
O=C(Nc1nnc(C23CC4CC(CC(C4)C2)C3)s1)c1ccc(N2C(=O)CCC2=O)cc1	-5%	-17%	10µM*	-3%	-15%[57.1 µM]	-16%	nt	-23%
Cc1cc(Cl)cc(Cl)c1OCCN1CCCC1	nt	nt	-5%	-6%	1%	nt	nt	nt
COc1cc(O)c2c(c1)C(=O)c1cc(C)cc(O)c1C2=O	-3%	0%	-7%	1%	nt	-11%	nt	nt
CC12C=C(/C=C/C=C/c3ccccc3)C(C)(C1)C(/C=C/c1ccccc1)CC2=O (stereo unspecified)	1%[11.2 µM]	-2%[11.5 µM]	?	-9%[12.4 µM]	nt	6%[11.2 µM]	nt	nt
CCCCC(CC)COC(=O)c1ccc(C(=O)OCC(CC)CCCC)cc1 (stereo unspecified)	-4%[201 µM]	nt	nt	nt	nt	-9%[201 µM]	nt	nt
Cc1cc(=S)nc(-c2ccccn2)[nH]1	-1%	17%	23%	0%	-21%	4%	nt	nt

From PubChem BioAssay
